GLD-1 RNA inh: GLD-1-TGE RNA interaction inhibition (C. elegans); purified GLD-1 + fluorescein TGE RNA, fluorescence polarization; AID 2280; inhibition, % at 5.96 µM; actives 0.44% (n = 320,000); Q17339;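 active = percent inhibition above a per-plate cutoff, the plate mean of test compounds plus 3 SD, cut at about 30% in these data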;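 also: 0% = DMSO wells with GLD-1 and probe and 100% = wells lacking GLD-1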
MCL1-BIM inh: disrupts human MCL1 binding to BIM-BH3 peptide | Q07820 | GST-MCL1 / FITC-Bim-BH3 fluorescence polarization | inhibition, % at 10.9 µM | actives 0.68% (n = 320,000) | AID 2057;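 active = inhibition above the mean inhibition of all tested compounds plus 3 SD, set per campaign, cut at about 40% in these data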;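 also: 0% = DMSO wells and 100% = unlabeled Bim-BH3 peptide control; higher means more loss of mP so more displacement of Bim peptide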
Target sequence (Q07820 whole entry, looked up): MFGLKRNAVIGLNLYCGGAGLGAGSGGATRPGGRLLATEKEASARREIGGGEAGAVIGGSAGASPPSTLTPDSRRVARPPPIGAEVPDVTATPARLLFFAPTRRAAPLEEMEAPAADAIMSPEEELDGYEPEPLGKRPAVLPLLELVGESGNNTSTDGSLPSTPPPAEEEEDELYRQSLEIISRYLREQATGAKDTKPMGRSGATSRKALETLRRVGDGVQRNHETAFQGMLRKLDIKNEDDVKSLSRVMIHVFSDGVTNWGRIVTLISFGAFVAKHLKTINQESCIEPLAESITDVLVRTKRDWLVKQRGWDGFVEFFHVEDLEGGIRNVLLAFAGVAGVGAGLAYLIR
Bim-Mcl-1: human Bim-Mcl-1 interaction inhibition; Bead-based flow cytometry, Bim peptide-Mcl-1 binding; inhibition, % at 10 µM; actives 0.1% (n = 190,000); in the data active = inhibition above about 40%;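 also: 0% = no compound tracer wells and 100% = peptide blocker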
Mcl1-Noxa inh: disrupts binding of human Mcl-1 to Noxa peptide. Q07820. TR-FRET Mcl-1/Noxa peptide binding, 2 h. inhibition, % at 21.7 µM. actives 1.5% (n = 220,000). AID 1022;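 active = compounds that cut the protein-peptide binding signal by more than 50% relative to plate controls in a single-dose test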;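 also: His-tagged Mcl-1 with rhodamine Noxa BH3 peptide and terbium anti-His antibody; 0% = Mcl-1 plus Noxa peptide wells and 100% = peptide-only wells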
Mcl1 Bid PPI: disrupts binding of human Mcl-1 to Bid peptide; TR-FRET Mcl-1/Bid-Dy647 peptide binding, 1536-well; inhibition, % at 21.7 µM; Q07820; actives 0.97% (n = 220,000); AID 1021;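 active = compounds that cut the binding signal by more than half at the single screening dose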;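 also: His-tagged Mcl-1 with europium anti-His antibody binding Bid BH3 peptide; 0% = Mcl-1 plus peptide wells and 100% = peptide-only wells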
Bcl-xL primary: blocks human Bcl-xL binding to Bim BH3 peptide. Q07817. GST-Bcl-xL / FITC-Bim BH3 peptide fluorescence polarization. inhibition, % at 10.9 µM. actives 0.7% (n = 320,000);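 active = inhibition above the mean of all tested compounds plus 3 SD, cutoff set per campaign, cut at about 30% in these data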;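 also: 0% = DMSO wells and 100% = unlabeled Bim-BH3 peptide competitor; inhibitors lower millipolarization by displacing the labeled peptide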
Target sequence (Q07817 whole entry, looked up): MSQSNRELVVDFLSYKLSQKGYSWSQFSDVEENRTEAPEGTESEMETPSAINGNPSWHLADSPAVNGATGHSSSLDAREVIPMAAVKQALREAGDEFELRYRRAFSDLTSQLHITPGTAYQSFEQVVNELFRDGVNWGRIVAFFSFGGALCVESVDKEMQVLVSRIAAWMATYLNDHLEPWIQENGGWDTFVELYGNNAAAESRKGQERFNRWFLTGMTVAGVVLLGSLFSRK
* hit, by the source's call. An excerpt weighted towards active compounds, which were near 2.3% of everything screened.

Results for CN(C)c1ccc(/C=C/c2cccc[n+]2[O-])cc1 ?
GLD-1 RNA inh: -2; MCL1-BIM inh: 19; Mcl1-Noxa inh: 3; Mcl1 Bid PPI: -40; Bcl-xL primary: 31*

How did COc1ccccc1N(CC(=O)NCc1ccc2c(c1)OCO2)C(=O)CCC(=O)Nc1nccs1 do in these assays?
GLD-1 RNA inh: -1; MCL1-BIM inh: 3; Bcl-xL primary: 4

How did COCCNC(=S)N1CCN(Cc2cccc(OC)c2)CC1 do in these assays?
GLD-1 RNA inh: -1; MCL1-BIM inh: 3; Bim-Mcl-1: -1; Mcl1-Noxa inh: 6; Mcl1 Bid PPI: -35; Bcl-xL primary: 7

What do the screens show for `Cn1c(N)c(C(=O)CSc2nc(C3CC3)n(-c3ccccc3)n2)c(=O)n(C)c1=O`?
GLD-1 RNA inh: 0; MCL1-BIM inh: -5; Bcl-xL primary: -3

How did CCS(=O)(=O)N1CCC(C(=O)Nc2ccccc2OC)CC1 do in these assays?
GLD-1 RNA inh: 11; MCL1-BIM inh: 7; Bcl-xL primary: 4

Results for COc1ccc(NC(=O)COC(=O)CNC(=O)C2CCCCC2)cc1OC ?
GLD-1 RNA inh: 4

How did Cc1cc(O)ccc1Nc1nc2ccccc2nc1Nc1ccc(O)cc1C do in these assays?
GLD-1 RNA inh: 13; MCL1-BIM inh: -9; Bim-Mcl-1: 0; Mcl1-Noxa inh: 68*; Mcl1 Bid PPI: 9; Bcl-xL primary: -2

Results for CC(C)n1c(SCC(=O)Nc2ccc3c(c2)OCO3)nc2c1c(=O)n(C)c(=O)n2C ?
GLD-1 RNA inh: 5; MCL1-BIM inh: 3; Bim-Mcl-1: 1; Mcl1-Noxa inh: 0; Mcl1 Bid PPI: 72*; Bcl-xL primary: 6

How did COc1ccc([C@H]2CC(=O)C=C(c3c(OC)cccc3OC)C2)cc1 do in these assays?
GLD-1 RNA inh: 10; MCL1-BIM inh: 2; Bcl-xL primary: -2

What do the screens show for `Cc1ccc(-n2c(C)cc3c2CCCC3=O)cc1`?
GLD-1 RNA inh: 17; MCL1-BIM inh: 34; Bim-Mcl-1: 5; Mcl1-Noxa inh: 2; Mcl1 Bid PPI: -44; Bcl-xL primary: 31*

What do the screens show for `CC(C)CNC(=O)CSc1nc2scc(-c3ccccc3)c2c(=O)[nH]1`?
GLD-1 RNA inh: 2; MCL1-BIM inh: -1; Bim-Mcl-1: 0; Mcl1-Noxa inh: 54*; Mcl1 Bid PPI: -73; Bcl-xL primary: 2

What do the screens show for `O=C(CN1CCCc2ccccc21)NCc1ccc2c(c1)OCO2`?
GLD-1 RNA inh: -51; MCL1-BIM inh: 52*; Bim-Mcl-1: -3; Mcl1-Noxa inh: 11; Mcl1 Bid PPI: -23; Bcl-xL primary: 47*

What do the screens show for `O=C(CSc1nnc(Nc2ccccc2F)s1)NCc1ccco1`?
Bim-Mcl-1: 0; Mcl1-Noxa inh: 30; Mcl1 Bid PPI: -54

Results for O=S(=O)(NCC(c1ccco1)N1CCN(c2ccccc2F)CC1)c1ccc2c(c1)OCCO2 (stereo unspecified) ?
GLD-1 RNA inh: 4; MCL1-BIM inh: 1; Bim-Mcl-1: -2; Mcl1-Noxa inh: -5; Mcl1 Bid PPI: -10; Bcl-xL primary: 4

How did O=C(O)c1cccc(N/N=C/C2=C(Cl)c3cc(Cl)ccc3SC2)c1 do in these assays?
Bim-Mcl-1: 4; Mcl1-Noxa inh: 103*; Mcl1 Bid PPI: 89*

How did COc1ccc2[nH]c3c(=O)n(Cc4ccc(C(=O)N5CCC(C(N)=O)CC5)cc4)c(=S)[nH]c3c2c1 do in these assays?
GLD-1 RNA inh: -3; MCL1-BIM inh: -2; Bim-Mcl-1: 0; Mcl1-Noxa inh: 61*; Mcl1 Bid PPI: -156; Bcl-xL primary: 1

What do the screens show for `CC1(c2ccccc2)NC(=O)N(CC(=O)Nc2ccccc2N2CCCCC2)C1=O` (stereo unspecified)?
GLD-1 RNA inh: 3; MCL1-BIM inh: -9; Bcl-xL primary: -2

How did COc1cccc(N/C=C/c2onc(C)c2[N+](=O)[O-])c1 do in these assays?
GLD-1 RNA inh: -6; MCL1-BIM inh: -71; Bim-Mcl-1: 0; Mcl1-Noxa inh: 55*; Mcl1 Bid PPI: 19; Bcl-xL primary: -42

What do the screens show for `CC(C)Oc1ccc(C(=O)Nc2ccc(N(C)C)cc2)cc1`?
GLD-1 RNA inh: 1; MCL1-BIM inh: 6; Bim-Mcl-1: 3; Mcl1-Noxa inh: 78*; Mcl1 Bid PPI: -32; Bcl-xL primary: -10

How did O=C(NC1CCCc2c1cnn2-c1ccc(F)cc1F)c1ccccn1 (stereo unspecified) do in these assays?
GLD-1 RNA inh: -5; MCL1-BIM inh: -4; Bim-Mcl-1: 0; Mcl1-Noxa inh: -6; Mcl1 Bid PPI: -10; Bcl-xL primary: 31*

Results for CCCCC(=O)Oc1c(S(=O)(=O)c2ccccc2)c(C)nn1C(C)(C)C ?
GLD-1 RNA inh: -5; MCL1-BIM inh: 0; Bcl-xL primary: 2

What do the screens show for `O=C(CSc1nc2[nH]ncc2c(=O)[nH]1)Nc1ccccc1F`?
GLD-1 RNA inh: 4; MCL1-BIM inh: -3; Bcl-xL primary: -2

How did C=CCn1c(=S)[nH]c2scc(-c3cccs3)c2c1=O do in these assays?
Bim-Mcl-1: 1; Mcl1-Noxa inh: 11; Mcl1 Bid PPI: -63

What do the screens show for `COc1ccc(-c2csc(NC(=O)CCN3C(=O)C4CC=CCC4C3=O)n2)cc1OC` (stereo unspecified)?
GLD-1 RNA inh: -2; MCL1-BIM inh: -13; Bcl-xL primary: 2

What do the screens show for `CCOC(=O)C[n+]1c(C)sc2ccc(OC)cc21`?
GLD-1 RNA inh: 0; MCL1-BIM inh: 3; Bim-Mcl-1: -3; Mcl1-Noxa inh: 54*; Mcl1 Bid PPI: -95; Bcl-xL primary: 2

What do the screens show for `O=c1nc2s/c(=C\c3ccc(-c4ccccc4[N+](=O)[O-])o3)c(=O)n2nc1-c1ccccc1`?
Bim-Mcl-1: 3; Mcl1-Noxa inh: 96*; Mcl1 Bid PPI: -36

Results for COc1cccc(C(=O)NC2C(=O)N3C(C(=O)O)=C(COC(C)=O)CSC23)c1 (stereo unspecified) ?
GLD-1 RNA inh: 6; MCL1-BIM inh: 21; Bcl-xL primary: 9

How did CS(=O)(=O)c1ccc(N2CCN(c3ccccn3)CC2)c([N+](=O)[O-])c1 do in these assays?
GLD-1 RNA inh: -4; MCL1-BIM inh: -1; Bcl-xL primary: 2

How did CC1=C/C(=C(/c2cc(C)c(O)c(Br)c2)c2ccccc2S(=O)(=O)O)C=C(Br)C1=O do in these assays?
GLD-1 RNA inh: 19; MCL1-BIM inh: 43*; Bcl-xL primary: 41*

What do the screens show for `CCCN(CCC)CCNc1c(N2CCN(C(=O)OCC)CC2)c(=O)c1=O`?
GLD-1 RNA inh: 0; MCL1-BIM inh: 8; Bim-Mcl-1: 0; Mcl1-Noxa inh: 64*; Mcl1 Bid PPI: -30; Bcl-xL primary: 2

Results for Nc1c(S(=O)(=O)c2cccc(Cl)c2)c2nc3ccccc3nc2n1/N=C/c1ccc(O)c(O)c1 ?
GLD-1 RNA inh: 3; MCL1-BIM inh: 13; Bim-Mcl-1: 13; Mcl1-Noxa inh: 64*; Mcl1 Bid PPI: -12; Bcl-xL primary: 5

Screening results (PubChem BioAssay)
